Assay results published in PubChem BioAssay.
Several values for one entry are separate records, joined by “and”; a condition that tells them apart may be missing. Identical values can stand only once.

Experiments:
[1] = tested on: Botulinum neurotoxin type F light chain protease (Clostridium botulinum); experiment: Clostridium botulinum type F light chain protease inhibitors, microsphere substrate cleavage, validation (AID 588459); details: multiplex microsphere protease substrate cleavage assay, flow cytometry; at 10 µM; stronger effect = higher value
[2] = molecular target: Botulinum neurotoxin type A (Clostridium botulinum) (UniProt P0DPI0); experiment: BoNT/A light chain protease inhibitors, biochemical, multiplex microsphere flow cytometry, validation set (AID 588460); details: at 10 µM, stronger effect = higher value
[3] = molecular target: Lethal factor (Bacillus anthracis) (UniProt P15917); experiment: Bacillus anthracis lethal factor inhibition, microsphere flow cytometry protease assay, validation at 10 µM (AID 588461); details: multiplex microsphere protease cleavage assay, stronger effect = higher value

Measured: inhibition

Sequence of Lethal factor (Bacillus anthracis) (P15917 whole entry, looked up): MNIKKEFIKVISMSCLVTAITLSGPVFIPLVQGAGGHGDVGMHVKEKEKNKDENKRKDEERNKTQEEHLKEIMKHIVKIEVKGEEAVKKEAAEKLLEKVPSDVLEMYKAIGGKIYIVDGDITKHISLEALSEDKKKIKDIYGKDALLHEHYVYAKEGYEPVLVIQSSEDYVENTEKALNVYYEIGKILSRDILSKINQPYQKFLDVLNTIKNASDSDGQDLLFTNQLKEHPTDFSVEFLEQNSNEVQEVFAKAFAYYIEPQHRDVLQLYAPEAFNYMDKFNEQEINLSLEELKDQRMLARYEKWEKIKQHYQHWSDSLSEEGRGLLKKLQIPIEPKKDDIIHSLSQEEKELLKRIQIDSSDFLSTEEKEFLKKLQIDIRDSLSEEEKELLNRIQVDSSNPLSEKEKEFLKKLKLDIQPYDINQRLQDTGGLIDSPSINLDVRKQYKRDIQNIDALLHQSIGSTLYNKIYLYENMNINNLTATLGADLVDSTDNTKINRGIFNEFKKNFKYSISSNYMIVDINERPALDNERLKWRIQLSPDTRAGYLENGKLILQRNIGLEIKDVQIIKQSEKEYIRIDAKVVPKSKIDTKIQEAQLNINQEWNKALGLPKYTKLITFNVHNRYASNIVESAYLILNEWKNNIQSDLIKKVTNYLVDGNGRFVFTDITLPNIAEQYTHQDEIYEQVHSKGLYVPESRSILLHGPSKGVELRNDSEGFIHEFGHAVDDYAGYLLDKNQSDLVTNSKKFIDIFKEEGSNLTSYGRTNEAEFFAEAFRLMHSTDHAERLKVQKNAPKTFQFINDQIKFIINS
Sequence of Botulinum neurotoxin type A (Clostridium botulinum) (P0DPI0 whole entry, looked up): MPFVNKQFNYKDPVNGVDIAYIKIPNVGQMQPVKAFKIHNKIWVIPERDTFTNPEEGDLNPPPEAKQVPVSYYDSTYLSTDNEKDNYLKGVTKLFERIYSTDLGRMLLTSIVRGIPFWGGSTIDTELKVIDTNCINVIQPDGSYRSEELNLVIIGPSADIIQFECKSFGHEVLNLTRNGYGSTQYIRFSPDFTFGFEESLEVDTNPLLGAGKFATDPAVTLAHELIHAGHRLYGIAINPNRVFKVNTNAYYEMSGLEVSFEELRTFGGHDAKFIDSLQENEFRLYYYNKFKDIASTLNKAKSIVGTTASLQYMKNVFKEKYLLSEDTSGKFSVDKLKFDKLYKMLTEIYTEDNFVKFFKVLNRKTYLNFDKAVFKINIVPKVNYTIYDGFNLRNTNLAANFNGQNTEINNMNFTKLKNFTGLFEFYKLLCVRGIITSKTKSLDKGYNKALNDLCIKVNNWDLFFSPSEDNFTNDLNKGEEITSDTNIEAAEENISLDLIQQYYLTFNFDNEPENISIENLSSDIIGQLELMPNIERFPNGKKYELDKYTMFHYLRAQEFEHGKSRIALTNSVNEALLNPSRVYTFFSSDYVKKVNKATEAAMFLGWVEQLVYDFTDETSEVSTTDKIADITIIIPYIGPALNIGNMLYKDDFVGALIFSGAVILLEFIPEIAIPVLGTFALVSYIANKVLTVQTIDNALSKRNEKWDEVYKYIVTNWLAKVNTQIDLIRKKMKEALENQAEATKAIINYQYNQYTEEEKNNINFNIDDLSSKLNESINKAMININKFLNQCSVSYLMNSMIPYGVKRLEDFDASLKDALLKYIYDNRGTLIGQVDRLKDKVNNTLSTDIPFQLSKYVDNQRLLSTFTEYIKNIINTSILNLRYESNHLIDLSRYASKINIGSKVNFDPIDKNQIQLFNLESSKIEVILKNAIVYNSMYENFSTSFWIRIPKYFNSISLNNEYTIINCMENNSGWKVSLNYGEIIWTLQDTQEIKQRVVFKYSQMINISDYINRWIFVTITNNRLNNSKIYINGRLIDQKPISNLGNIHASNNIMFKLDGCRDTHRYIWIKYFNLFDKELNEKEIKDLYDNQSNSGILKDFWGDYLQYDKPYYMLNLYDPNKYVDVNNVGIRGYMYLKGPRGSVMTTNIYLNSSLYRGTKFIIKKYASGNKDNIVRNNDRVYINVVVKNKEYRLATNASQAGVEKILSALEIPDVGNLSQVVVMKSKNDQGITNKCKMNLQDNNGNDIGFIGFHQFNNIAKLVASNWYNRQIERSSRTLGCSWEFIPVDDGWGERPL

CCOC(=O)COc1ccc2c(=O)c(-c3ccccc3)coc2c1
inactive: [1] -1.6% | [2] 1.3% | [3] 1%

COc1ccc(Cc2noc(CN(C)CCN3CCc4ccccc4C3)n2)cc1OC
inactive: [1] -1.9% | [2] -0.3% | [3] -7.4%

CC12CCC(C(=O)NCc3ccc4c(c3)OCO4)(CC1=O)C2(C)C (stereo not given)
inactive: [1] 1.9% | [2] 1.2% | [3] 4.8%

Nc1nc(Cl)nc2c1ncn2[C@H]1C[C@H](O)[C@@H](CO)O1
inactive: [1] -8.7% | [2] -2.6% | [3] -19.4%

Cc1ccc(-c2nn(-c3cccc(F)c3)cc2CN2CCN(c3ccccn3)CC2)o1
inactive: [1] -0.1% | [2] -0.9% | [3] -6.4%

CCOCCCNCc1cn(-c2ccc(F)cc2F)nc1-c1ccccc1C
inactive: [1] -0.4% | [2] -1.9% | [3] -0.3%

Cc1ccc(C(=O)COC(=O)c2cnccn2)cc1[N+](=O)[O-]
inactive: [1] 2.8% | [2] -0.2% | [3] -5.2%

COc1cc(C2C(C(C)=O)=C(O)C(=O)N2c2ccc(C)cc2)ccc1O (stereo not given)
inactive: [1] -1.4% | [2] 0.2% | [3] 0%

CC1=NN(c2ccccc2)C(=O)C1
inactive: [1] 1.1% | [2] -3% | [3] 1.8%

CC(C)=CCC(C)(C)/C=N/NC(N)=O
inactive: [1] 1.8% | [2] 0.6% | [3] 10.3%

CCOc1ccc(C(=O)N2CCCC2C(=O)O)cc1 (stereo not given)
inactive: [1] -1.3% | [2] 0.5% | [3] 1.5%

NCc1ccccc1COc1ccccc1
inactive: [1] 2.3% | [2] 0.1% | [3] -1.7%

CCCc1c(OCCCCc2nn[nH]n2)ccc(C(C)=O)c1O
inactive: [1] -1.3% | [2] -4% | [3] -10.3%

O=c1[nH]c(Cc2ccccc2)nc2c1oc1ccccc12
inactive: [1] 4.2% | [2] 0.2% | [3] 8.7%

Cc1ccc(C2CC(=O)C(C=NCCN3CCN(C(=S)Nc4ccccc4)CC3)=C(O)C2)cc1 (stereo not given)
inactive: [1] -0.8% | [2] 0.1% | [3] 5.4%

O=C(CCCCC(=O)NC1CCCC1)NC1CCCC1
inactive: [1] 1.5% | [2] 0.2% | [3] -3.4%

CC1(C#CC[N+]2(C)CCCCC2)CCC2C(O1)c1ccccc1OC2(C)C (stereo not given)
inactive: [1] 2.6% | [2] -0.8% | [3] -2.1%

O=c1cc(CN2CCN(c3cccc(Cl)c3)CC2)c2cc(O)c(-c3ccccc3)cc2o1
inactive: [1] -1.3% | [2] -1.5% | [3] -0.5%

C=C(C)c1nc2cc(OC)c(OC)cc2c(=O)o1
inactive: [1] -7.9% | [2] -1.3% | [3] 0.1%

COc1ccc(C(=O)NC(=O)NC2(C(Cl)(Cl)Cl)OCCO2)cc1
inactive: [1] 0.9% | [2] -1.2% | [3] 3.1%

CCCCCCCC(=O)OCC(=O)[C@@]1(O)CC[C@H]2[C@@H]3CCC4=CC(=O)CC[C@]4(C)[C@H]3[C@@H](O)C[C@@]21C
inactive: [1] -3.8% | [2] 0.3% | [3] 4.7%

c1ccc(CN(CC2=NCCN2)c2ccccc2)cc1
inactive: [1] 5.3% and 2.2% | [2] 1.1% and 0.4% | [3] -3.2% and 1.4%

CC(=O)OCC1OC(n2ccc(=O)[nH]c2=O)C(O)C1O (stereo not given)
inactive: [1] -0.4% | [2] 0.5% | [3] -5.3%

CC(C)C[C@H](NC(=O)NC(C)C)C(=O)O
inactive: [1] 1.1% | [2] 0% | [3] 2.9%

CN1C(=O)NC(c2ccc(O)cc2)C2=C1CN(c1cccc3ccccc13)C2=O (stereo not given)
inactive: [1] 3.2% | [2] -1% | [3] -10.8%

COc1ccc2oc(=O)c(-c3nc(C)cs3)cc2c1
inactive: [1] 2.9% | [2] 1.9% | [3] -0.1%

O=C(/C=C/c1ccccc1)NCC1(c2ccccc2)CCOCC1
inactive: [1] -1.5% | [2] 0.4% | [3] 3%

CCNC(=O)C12CCC(C)(C(=O)O1)C2(C)C (stereo not given)
inactive: [1] -1% | [2] -1% | [3] -7.4%

CSCCC(NC(C)=O)C(=O)Oc1ccc2c3c(c(=O)oc2c1)CCCC3 (stereo not given)
inactive: [1] -3.3% | [2] -1.8% | [3] -1.8%

CSCCC1NC2(C(=O)Nc3ccc(Cl)cc32)[C@@H]2C(=O)N(C3CCCC3)C(=O)[C@H]12 (stereo not given in full)
inactive: [1] 0.8% | [2] -1.4% | [3] -11.2%

CCC(=O)O[C@]1(C(=O)CCl)[C@@H](C)C[C@H]2[C@@H]3CCC4=CC(=O)C=C[C@]4(C)[C@@]3(F)[C@@H](O)C[C@@]21C
inactive: [1] -0.5% | [2] -1.2% | [3] -3.4%

C[C@H]1C[C@@H]2[C@H]([C@@H](O)C[C@@]3(C)[C@H]2CC[C@]3(O)C(=O)CO)[C@@]2(C)C=CC(=O)C=C12
inactive: [1] -2.2% | [2] 0.7% | [3] -0.7%

O=C(O)c1ccc(C(=O)C(=O)c2ccccc2)cc1
inactive: [1] 1.6% | [2] 1.8% | [3] -6.8%

CCCC(=O)Nc1ncnc2c1ncn2[C@@H]1O[C@@H]2COP(=O)(O)O[C@H]2[C@H]1OC(=O)CCC
inactive: [1] -0.5% | [2] -1% | [3] -2.7%

COc1ccc(-c2csc(-c3cccnc3)n2)cc1C
inactive: [1] -2% | [2] -1.6% | [3] -5.1%

Cc1ccc2[nH]c3c(=O)n(CCCN4CCN(C)CC4)cnc3c2c1
inactive: [1] 7.8% | [2] -1% | [3] -2.5%

COc1ccc(NC(=O)CC(c2ccccc2)c2ccco2)cc1 (stereo not given)
inactive: [1] 2.3% | [2] 0.9% | [3] 9.1%

Cc1ccc(S(=O)(=O)N[C@@H](C)C(=O)N2CCC(C(=O)N3CCC[C@H]3C(=O)O)CC2)cc1
inactive: [1] 1.9% | [2] 1% | [3] -1.7%

O=C(/C=C/Sc1ccccc1)c1ccccc1
inactive: [1] -0.5% | [2] -0.8% | [3] -4.1%

CC(C)(CO)CNC(=O)CC1C(=O)NCCN1CC(c1ccccc1)c1ccccc1 (stereo not given)
inactive: [1] 0.8% | [2] -0.4% | [3] 0.3%

CC1(C)CC(C(CC(=O)O)c2ccccc2)CCO1 (stereo not given)
inactive: [1] 0.4% | [2] -0.2% | [3] -7.8%

C[N+](C)(C)CCOP(=O)(O)OP(=O)([O-])OC[C@H]1O[C@@H](n2ccc(N)nc2=O)[C@H](O)[C@@H]1O
inactive: [1] 6% | [2] 0.6% | [3] 8.1%

COC(=O)C1[C@H]2C(=O)N(Cc3cccs3)C[C@]23C=C[C@H]1O3 (stereo not given in full)
inactive: [1] -0.5% | [2] -0.7% | [3] -4%

COc1ccc(O)c(C2=Nc3ccccc3N=C(c3ccccc3)C2)c1
inactive: [1] 0.8% | [2] 0.8% | [3] 4.2%

COC(=O)c1[nH]c2ccc(F)cc2c1NC(=O)C1=COCCO1
inactive: [1] 0% | [2] 0.8% | [3] -4.9%

CCS(=O)(=O)Nc1cc(OC)c(OC)cc1Cc1nccc2cc(OC)c(OC)cc12
inactive: [1] 0.2% | [2] 0.4% | [3] -0.6%

CCn1nc(C(=O)O)c(=O)c2cc3c(cc21)OCO3
inactive: [1] 5.7% | [2] 0.6% | [3] 0.2%

COc1ccc2c(c1)CC[C@@H]1[C@@H]2CC[C@]2(C)C(=O)CC[C@@H]12
inactive: [1] -4% | [2] -1.5% | [3] -5%

CSc1ccc(CN2CCN(CCC(C)C)C(CCO)C2)cc1 (stereo not given)
inactive: [1] 2.2% | [2] 0.1% | [3] -3.3%

COc1cc(CNCc2ccc(OC)c(OC)c2OC)cc(OC)c1
inactive: [1] 0.5% | [2] -0.7% | [3] 5.3%

COc1ccc(C2CC(c3c(O)cc(C)oc3=O)=NCCS2)c(OC)c1 (stereo not given)
inactive: [1] 4.5% | [2] 2% | [3] 4.3%

CC(=O)NCCCCCCNC(C)=O
inactive: [1] 5.8% | [2] 2.3% | [3] 10.8%

CC(C)(C)C(=O)NC(=S)Nc1sc2c(c1C(N)=O)CCC2
inactive: [1] 0.8% | [2] 0.4% | [3] -1.2%

CC(C)C[C@H]1C(=O)N2CCC[C@H]2[C@]2(O)O[C@](NC(=O)[C@@H]3C=C4c5cccc6[nH]c(Br)c(c56)CC4N(C)C3)(C(C)C)C(=O)N12 (stereo not given in full)
inactive: [1] 5.1% | [2] 1.3% | [3] -5.6%

COC(=O)c1cc(COc2ccc3ccc(=O)oc3c2)c(C)o1
inactive: [1] -0.4% | [2] -1.4% | [3] 1%

Nc1ncnc2c1ncn2C1OC(CO)C(O)C1O (stereo not given)
inactive: [1] 14.6% | [2] -0.2% | [3] 2%

COC(=O)[C@H]1[C@H]2C[C@@H]3c4[nH]c5cc(OC)ccc5c4CCN3C[C@H]2C[C@@H](OC(=O)c2ccc(N)cc2)[C@@H]1OC
inactive: [1] -4.7% | [2] -2.3% | [3] -32.8%

Cc1c(Cc2ccccc2)c(=O)oc2c(CN(C)C)c(O)c(Cl)cc12
inactive: [1] 0% | [2] -0.6% | [3] -7.6%

COc1ccc(-c2[nH]ncc2CN(C)C(C)c2ccon2)c(OC)c1 (stereo not given)
inactive: [1] 1.9% | [2] 1.4% | [3] 0%

CC1(C)CC(=O)C2=C(C1)c1c(ccc3ccccc13)NC2c1ccco1 (stereo not given)
inactive: [1] 1.8% | [2] 1.1% | [3] 3.8%
